Laboratory results from PubChem BioAssay (EPA / NIEHS).
Calls of active or inactive are those of the source. How the source made its calls: active means hit-call score of the fitted dose curve at least 0.9, where 1 is the maximum; inactive means score below 0.9.

Read-out: Early growth response protein 1 (EGR1) transcription factor, EGR1 (gene 1958)
Experiment: LTEA_HepaRG_EGR1: Life Technologies and Expression Analysis (LTEA) Assay for Early growth response protein 1 (EGR1) transcription factor using HepaRG (AID 2283490)
Details: mRNA level, 48 h; actives raise or lower the signal
Protocol: LTEA_HepaRG is a cell based, multiplexed-readout assay that uses HepaRG, a human liver cell line, with measurements taken at 48 hours after chemical dosing on a 96-well plate.LTEA_HepaRG_EGR1 is one of 102 assay component(s) measured in the LTEA HepaRG cell culture assay. It is a marker of Cell proliferation, survival, death.Data from the assay component LTEA_HepaRG_EGR1 was analyzed into 1 endpoint. This assay endpoint, LTEA_HepaRG_EGR1, was analyzed with bidirectional fitting relative to DMSO as the negative control and baseline of activity. Using a type of inducible reporter, measures of mRNA induction for gain or loss-of-signal activity can be used to understand regulation of transcription factor activity. To generalize the intended target to other relatable targets, this assay endpoint is annotated to the dna binding intended target family, where the subfamily is zinc finger.
A total of 1060 chemcials from the ToxCast library were tested in eight-point concentration-response experiments. Cell culture and cytotoxicity assays were conducted at Thermo Fisher Scientific's Custom Services facility (Madison, WI). A single lot of human HepaRG cells (Thermo Fisher Scientific, Frederick, MD) was used for the cell culture experiments. 96-well format collagen type I coated plates of human HepaRG cells were prepared using established methods. Briefly, cryopreserved HepaRG cells were thawed, plated at a density of approximately 100,000 cells/well in HepaRG Thaw, Plate, and General Purpose media (HPRG770, Thermo Fisher Scientific), and incubated for 48 hours. 0.5% DMSO was selected as vehicle control to balance the requisite need of DMSO in HepaRG cultures to maintain differentiation (for example, baseline metabolism, proportions of hepatocytes vs. cholangiocytes), while enabling further hepatic receptor pathway activation (for example, PXR and CAR) in response to chemical exposure. 48 hours after plating, the culture medium was replaced with HepaRG Serum-Free Incudtion Media. Cells were exposed to each test chemical in duplicate and maintained in CO2 incubators for another 48 hours. Chemical plates were thawed to room temperature and 200x concentrations of treatment groups were prepared. 8-point conentration-reponse curves were made with the highest exposure at 100 uM, followed by half-log dilutions, all in 0.5% DMSO. Each test plate contained variouse controls, induction positive controls (1mM phenobarbital), cytotoxicity positive controls ([…] aflatoxin B1), vehicle controls (0.5% DMSO), and total lysis controls (0.5% DMSO). Cell morphology images were taken using an Essen IncuCyte FLR automated microscope, with six 96-well plates imaged in about 24 minutes. Images were captured and exported and JPEG files. Spent culture media was transfered to black-well plates for the LDH assay, and remaining media was sorted at -80 C for later use. Cells were treated with RLT buffer and frozen until shipped for gene expression analysis. Total RNA was isolated from the cell suspension in 75 uL of Buffer RLT (Qiagen, Germantown, MD 20874) by Quintiles/Expression Analysis (Durham, NC) using a custom isolation procedure. Total RNA from each plate well was transferred to a preamplification plate. Fluidigm's 96.96 Dynamic ArrayTM (Fluidigm, Amsterdam, the Netherlands) technology was used for gene expression analyses by quantitative reverse transcription polymerase chain reaction (qRT-PCR, performed by Quintiles/Expression Analysis, Durham, NC)89. Standard TaqManTM Assays (Applied Biosystems/ThermoFisher Scientific, Foster City, CA) were used to assess the expression of 93 genes selected based on their selectivity and sensitivity to important hepatic receptors known to be modulated by environmental chemicals; importance in human hepatocyte functionality; and hepatotoxicity. […]

SMILES | outcome | AC50
CCCSC(=O)N(CCC)CCC | inactive | 
CC(O)CCO (stereo not given) | inactive | 
ClCCOCCCl | inactive | 
[O-][Cl+]O | inactive | 
Clc1ccc(C(c2ccc(Cl)cc2)C(Cl)Cl)cc1 | inactive | 
N#CC(Br)Br | inactive | 
COP(=S)(OC)SCN1C(=O)c2ccccc2C1=O | inactive | 
CCCCC(CC)COC(=O)c1ccc(C(=O)OCC(CC)CCCC)c(C(=O)OCC(CC)CCCC)c1 (stereo not given) | inactive | 
CC(C)N(Cc1ccccc1)C(=O)C(C)(C)C | inactive | 
c1ccc(C2CO2)cc1 (stereo not given) | inactive | 
Clc1ccccc1Cl | inactive | 
Brc1ccc(Oc2ccccc2)cc1 | inactive | 
CNC(=O)Oc1cccc2c1OC(C)(C)C2 | inactive | 
c1ccc2c(c1)-c1cccc3cccc-2c13 | inactive | 
OCCCBr | inactive | 
C1=Cc2cccc3cccc1c23 | inactive | 
CN(C)C(=O)Nc1ccc(Cl)cc1 | inactive | 
CCCCCCCCCCCCCN1CC(C)OC(C)C1 (stereo not given) | inactive | 
CC(C)(OOC(C)(C)c1ccccc1)c1ccccc1 | inactive | 
C=CCc1ccc2c(c1)OCO2 | inactive | 

SMILES | outcome | AC50
ClC1=C(Cl)C2(Cl)C3C(Cl)C=CC3C1(Cl)C2(Cl)Cl (stereo not given) | inactive | 
CC(C)COC(=O)c1ccccc1C(=O)OCC(C)C | inactive | 
CC(C)(C)OOC(=O)c1ccccc1 | inactive | 
Clc1ccc(Cl)c(Cl)c1 | inactive | 
Cc1ccc([N+](=O)[O-])cc1 | inactive | 
[As]#[In] | inactive | 
Nc1cc(Cl)cc(C(=O)O)c1Cl | inactive | 
CN(C)c1ccc(C(=O)c2ccc(N(C)C)cc2)cc1 | inactive | 
OCCCl | inactive | 
CCCCCCCCn1sccc1=O | inactive | 
Nc1ccc(Cc2ccc(N)cc2)cc1 | inactive | 
CN(C)c1ccccc1 | inactive | 
CO[C@@H]1[C@H](OC(=O)NC(=O)CCl)CC[C@]2(CO2)[C@H]1[C@@]1(C)O[C@@H]1CC=C(C)C | inactive | 
COc1cc(C=O)cc2c1[C@H](COC(N)=O)[C@]1(OC(C)=O)ON2C[C@H]2[C@@H]1N2C(C)=O |  | 88.8 µM (active)
ClC1=C(Cl)[C@]2(Cl)[C@H]3[C@H]([C@@H]4C=C[C@H]3C4)[C@@]1(Cl)C2(Cl)Cl | inactive | 
O=C(Nc1ccccc1)c1ccccc1I | inactive | 
O=[N+]([O-])C(Br)(CO)CO | inactive | 
Clc1ccc(C(c2ccc(Cl)cc2)C(Cl)(Cl)Cl)cc1 | inactive | 
O=P(OCCCl)(OCCCl)OCCCl | inactive | 
Cc1cc(N=Nc2ccccc2C)ccc1N | inactive | 
